# Assay results published in PubChem BioAssay AID2284362 (EPA ToxCast).
# Records with an inconclusive call do not appear. The source made the active and inactive calls. The calls were made as follows: active = hit-call score of the fitted dose curve at least 0.9, where 1 is the maximum; inconclusive = response in the unintended direction; inactive = score below 0.9.
# Experiment: CCTE_Mundy_HCI_iCellGABA_NOG_NeuriteCount: CCTE's Neurite Outgrowth Assay in iCellGABA cells for Neurite Count, Mundy Lab
# Protocol: CCTE_Mundy_HCI_iCellGABA_NOG is a multiplexed, cell-based-readout assay that uses iCell GABANeurons from FUJIFILM Cellular Dynamics, Inc. (FCDI), human GABAergic enriched neurons derived from induced pluripotent stem (iPS) cells, with measurements taken at 50.33 hours after chemical dosing in a microplate: 96-well plate.CCTE_Mundy_HCI_iCellGABA_NOG_NeuriteCount is one of four components of the CCTE_Mundy_HCI_iCellGABA_NOG assay. It measures neurite outgrowth related to number of neurites using High Content Imaging of fluorescently labelled markers.Data from the assay component CCTE_Mundy_HCI_iCellGABA_NOG_NeuriteCount was analyzed at the endpoint CCTE_Mundy_HCI_iCellGABA_NOG_NeuriteCount in the positive analysis fitting direction relative to DMSO as the negative control and baseline of activity. Using a type of morphology reporter, loss-of-signal activity can be used to understand developmental effects.
# Exposure starts 2 hours post-plating by adding 10 ul of the working solution to 90 ul of media in the wells for a 1/10 dilution. Forty-eight hours after chemical treatment cells are fixed by direct addition of 100 ul of warm (37C) Dulbecco's phosphate buffered saline (DPBS) fixative solution containing 8% paraformaldehyde, 8% sucrose, and 0.1% of 3 mg/ml Hoechst 33342 into each well. Primary antibodies are prepared by dilution in Immunocytochemical Staining Buffer (ISB), 10X Dulbecco's PBS, 0.1% Saponin, 5% Bovine Serum Albumin, 0.5% NaN3 (Sodium Azide) and betaIII-tubulin (rabbit anti-betaIII-tubulin, 1:800) followed by Alexa Fluor-488 secondary (1:500) to label neuronal cell bodies and neurites. A Cellomics ArrayScan VTi HCS Reader is used for automated image acquisition and analysis of neurite outgrowth.
SMILES,outcome,AC50
CCOP(=O)(SC(C)CC)N1CCSC1=O (centres undefined),inactive,
CCOP(=O)(OCC)Oc1nc(Cl)c(Cl)cc1Cl,inactive,
CCCSP(=O)(OCC)Oc1ccc(Br)cc1Cl (centres undefined),inactive,
CCOP(=S)(OCC)Oc1cc(C)nc(C(C)C)n1,,76.5 µM (active)
COP(=S)(OC)SCN1C(=O)c2ccccc2C1=O,,74.2 µM (active)
CCOP(=S)(OCC)Oc1ccc2c(C)c(Cl)c(=O)oc2c1,,71.2 µM (active)
CCOP(=S)(OCC)Oc1nc(Cl)c(Cl)cc1Cl,,30.1 µM (active)
CCN(CC)c1nc(C)cc(OP(=S)(OC)OC)n1,,89.1 µM (active)
COP(N)(=O)SC (centres undefined),inactive,
COP(=O)(OC)O/C(=C\Cl)c1cc(Cl)c(Cl)cc1Cl,,66.5 µM (active)
CNC(=O)CSP(=S)(OC)OC,inactive,
CNC(=O)CSP(=O)(OC)OC,inactive,
COP(=O)(OC)C(O)C(Cl)(Cl)Cl (centres undefined),inactive,
CCOP(=S)(OCC)OC(Cl)C(Cl)(Cl)Cl (centres undefined),,29.7 µM (active)
CCOC(=O)CC(SP(=O)(OC)OC)C(=O)OCC (centres undefined),inactive,
CCOP(=S)(OCC)SCSC(C)(C)C,,81.4 µM (active)
COP(=O)(OC)OC=C(Cl)Cl,inactive,
COP(=O)(NC(C)=O)SC (centres undefined),inactive,
CCOC(=O)CC(SP(=S)(OC)OC)C(=O)OCC (centres undefined),,74.1 µM (active)
COP(=O)(OC)O/C(C)=C/C(=O)N(C)C,inactive,
CCOP(=S)(OCC)SCSCC,inactive,
CCOP(=S)(Oc1cnc(C(C)(C)C)nc1)OC(C)C (centres undefined),inactive,
COP(=O)(OC)OC(Br)C(Cl)(Cl)Br (centres undefined),,16.1 µM (active)
CCCCSP(=O)(SCCCC)SCCCC,,65.2 µM (active)
